CCT chaperon mod – modulators of cytosolic chaperonin (CCT/TRiC) activity | purified chaperonin ATPase assay, HTRF ADP detection, 30 min | activity change, % (concentration not given with the values), hits read low | 360,000 tested, 0.3% active; in the data active = activity change below about -30%
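TRiC (40 or 20 nM final, by batch activity) in 30 mM Tris pH 7.4, 100 mM KCl, 5 mM MgCl2, 1 mM DTT was treated with compound at 76 uM single dose, then 10 uM ATP, 30 min at 37 °C. ADP was read by HTRF Transcreener.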
PLK1 PBD block – inhibitors of human PLK1 polo-box domain binding; P53350; Plk1 PBD binding of FITC phosphopeptide, fluorescence polarization; Potency, µM, inactives show max response, negative = inhibition, usual class: inhibitors; 360,000 tested, 2.8% active; also: potency is read from the fitted curve at half-maximal effect; series mostly up to about 57 µM; nearly all actives have a fitted effect of over 65% in size
MmCpn inh – inhibitors of Methanococcus maripaludis chaperonin TRiC (MmCpn); purified Mm-Cpn ATPase, ADP Transcreener TR-FRET; Potency, µM (highest dose often 76.9 µM), without a hit: at the highest dose activity, negative = inhibition, actives largely listed as inhibitors; 330,000 tested, 0.031% active; AID 504842; also: potency is read from the fitted curve at half-maximal effect; nearly all actives have a fitted effect of over 80% in size
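ATPase read-out: TR-FRET ADP immunoassay (anti-ADP Eu cryptate vs ADP-d2), ex 320 nm, em 590/665 nm; signal drops as ADP forms. Enzyme 25 nM, ATP 10 uM, 30 min at 37°C after 10 min compound preincubation.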
G9a block – inhibitors of human histone lysine methyltransferase G9a; G9a H3K9 monomethylation, AlphaScreen, 2 h; Q96KQ7; AID 504332; Potency, µM (highest dose often 102 µM), for inactives: top-dose activity, negative = inhibition, usual class: inhibitors; 350,000 tested, 8.8% active; also: potency is read from the fitted curve at half-maximal effect; nearly all actives have a fitted effect of over 75% in size
Target sequence (Q96KQ7 913-1193 limits assumed): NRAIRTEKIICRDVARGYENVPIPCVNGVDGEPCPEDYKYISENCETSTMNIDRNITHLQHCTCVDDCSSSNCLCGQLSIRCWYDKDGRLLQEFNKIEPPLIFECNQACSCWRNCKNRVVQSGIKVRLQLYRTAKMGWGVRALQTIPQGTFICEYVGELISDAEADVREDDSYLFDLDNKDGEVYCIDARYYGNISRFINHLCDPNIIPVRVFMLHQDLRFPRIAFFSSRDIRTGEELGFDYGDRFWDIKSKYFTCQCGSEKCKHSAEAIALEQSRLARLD
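G9a (20 nM) was preincubated 15 min with compound, then reacted 2 h at room temperature with 500 nM biotin-H3K9 peptide and 20 µM SAM. Monomethyl-H3K9 detected by AlphaScreen using anti-H3K9me1 antibody.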
Sfp inh – inhibitors of Bacillus subtilis Sfp phosphopantetheinyl transferase; Biochemical Sfp PPTase activity, qHTS; Potency, µM, for the others: largest response in the series, negative = inhibition, actives largely listed as inhibitors; 310,000 tested, 3.5% active; AID 1490;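 also: the enzyme is Sfp with the accession as filed and its product quenches rhodamine fluorescence; potency is read from the fitted curve at half-maximal effect; 0% = enzyme reaction without inhibitor and -100% = no enzyme wells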
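After 15 min at room temperature with compound, 15 nM Sfp received 5 uM rhodamine-CoA plus 12.5 uM BHQ-2-ybbR (50 mM Hepes pH 7.6, 10 mM MgCl2). Rate came from the fluorescence difference over 30 min, ex 525/em 598 nm.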
VDR inh – vitamin D3 receptor (human) inhibition; VDR-SRC2-3 peptide fluorescence polarization, 2 h; Potency, µM, for the others: max response, negative = inhibition, usual class: inhibitors; 400,000 tested, 0.93% active; also: potency is read from the fitted curve at half-maximal effect
Target sequence (P11473 whole entry, looked up): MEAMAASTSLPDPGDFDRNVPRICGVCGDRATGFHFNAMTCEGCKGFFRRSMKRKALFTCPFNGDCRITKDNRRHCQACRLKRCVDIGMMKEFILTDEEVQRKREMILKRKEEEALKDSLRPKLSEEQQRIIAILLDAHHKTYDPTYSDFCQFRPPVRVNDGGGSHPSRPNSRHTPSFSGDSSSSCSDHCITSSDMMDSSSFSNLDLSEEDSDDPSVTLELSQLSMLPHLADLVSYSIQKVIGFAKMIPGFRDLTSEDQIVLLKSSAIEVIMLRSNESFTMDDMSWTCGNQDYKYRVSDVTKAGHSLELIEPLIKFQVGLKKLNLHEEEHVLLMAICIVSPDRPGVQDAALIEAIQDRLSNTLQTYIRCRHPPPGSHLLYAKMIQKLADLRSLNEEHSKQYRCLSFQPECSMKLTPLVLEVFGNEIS
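Fluorescence polarization assay of small-molecule disruption of VDR binding to coregulator peptide SRC2-3. Compounds and controls pin-transferred, then read after 2 h incubation at ambient room temperature.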
* = called active by the depositor; u = inconclusive; x = no result given; [ ] = remark or other dose. Rows were chosen to be rich in hits. Some 10% of all compounds tested hit in one or more screens of this group. Unless noted, calls follow the shape of the dose curve; as a rule, active = well fitted curve in the direction sought with a large enough effect; inconclusive = small, poorly fitted or top-dose-only effect, or another doubt; inactive = no such curve, though single readings can be large; an effect the other way counts as inactive or inconclusive. Unless noted, % is scaled to controls: 0 for no effect and ±100 for the full control effect.

SMILES	CCT chaperon mod	PLK1 PBD block	MmCpn inh	G9a block	Sfp inh	VDR inh
Clc1ss/c(=N\c2ccccn2)c1Cl	-4	-28%	0%	1.8µM*	35µM*	-3%
CCCCOc1ccc(C(=O)CCN2CCCCC2)cc1	2	u	0%	10µM*	-22%	4.5µM*
COC(=O)c1sccc1NC(=O)Nc1ccc(C)cc1C	-1	3%	-6%	-2%	6%	-10%
CCOC(=O)c1c(NC(C)=O)sc(C(=O)NC2CCCC2)c1C	1	0%	-7%	-4%	23%	-7%
Cc1sc2nc(C3CC3)nc(N3CCN(C(=O)c4ccc(Cl)cc4)CC3)c2c1C	-1	-12%	-10%	45µM*	-18%	-14%
CC(C)[n+]1ccn(C2=C([O-])c3ccccc3C(=O)/C2=N\S(=O)(=O)c2ccccc2)c1	1	-9%	-16%	-36%[12.7 µM]	-3%	8%
O=C(c1cc(-c2cccc(O)c2)on1)N1CCCC1	0	-9%	3%	50µM*	14%	2%
O=C(CCSCCC(=O)NCc1ccccc1)NCc1ccccc1	1	-3%	-2%	-7%[12.7 µM]	12%	2%
CCn1c(-c2cccn(Cc3ccccc3)c2=O)n[nH]c1=S	-3	-14%	-3%	32µM*	19%	-6%
O=C(NC(=S)Nc1ccc2c(c1)OCCO2)c1cccc2ccccc12	2	-3%	-16%	40µM*	-6%	10%
COc1ccc2nc(Cl)cc(Cl)c2c1	-3	-4%	-1%	x	5%	-8%
COc1ccc(C(=O)N/N=C/c2ccc(N3CCOCC3)s2)cc1OC	-2	-12%	-11%	44%[12.7 µM]	x	-6%
O=[N+]([O-])c1ccc(/C=N/N=C/c2ccc([N+](=O)[O-])o2)o1	-3	-4%	-2%	u	3%	-20%
CN1CCc2c(sc(NC(=O)C3CCCN3S(=O)(=O)c3ccc(Cl)s3)c2C(N)=O)C1 (stereo unspecified)	-2	6%	-10%	45µM*	x	7%
CCOc1ccccc1NC(=O)c1cc2c(=O)[nH]c3ccccc3c2s1	x	x	x	-6%[59 µM]	x	-11%
O=C1/C(=C/c2ccccc2)CCc2ccc(Cl)nc21	-2	-12%	x	x	x	50µM*
Cc1ccc(/C=C/C(=O)Nc2cc(S(N)(=O)=O)ccc2O)cc1	0	21µM*	-1%	8.9µM*	28µM*	u
Cc1ccc(C(=O)C(C)CN2CCCCC2)cc1 (stereo unspecified)	x	x	x	-34%[2.33 µM]	26%	6%
COc1ccc(-c2nc3cnc(N(C)C)nc3n(CCC#N)c2=O)cc1	x	x	x	18%[0.501 µM]	17%	0%
CCN(C(=O)c1ccc(Cl)cc1[N+](=O)[O-])c1ccccc1C	-8	-3%	1%	40µM*	13%	18%
Cc1ccc(-n2nc(C)c3c2OC(N)=C(C#N)C3c2ccc(C)o2)cc1 (stereo unspecified)	-9	-25%	-3%	8.9µM*	u	-43%
CCCn1c(=S)[nH]c2sc3c(c2c1=O)CCCC3	1	-21%	-4%	-5%	11%	-4%
Cc1cc(CNC(=O)CC2C(=O)NCCN2Cc2ccccc2C(F)(F)F)on1 (stereo unspecified)	-4	-20%	-3%	50µM*	6%	-16%
CCOc1ccc(C(=O)c2cn(CC(=O)Nc3ccc(OC)cc3)c3cc4c(cc3c2=O)OCO4)cc1	x	x	x	-5%[59 µM]	x	-8%
COc1ccc(-n2nc3c(c2NC(=O)C(=O)NCc2ccccc2)CSC3)cc1	x	x	x	31%[59 µM]	x	23%
SMILES	CCT chaperon mod	PLK1 PBD block	MmCpn inh	G9a block	Sfp inh	VDR inh
C/C(=N\NC(=O)CSc1nc2ccccc2o1)c1ccc(O)cc1	-4	-18%	1%	16µM*	u	-4%
Cc1ccccc1SCC(=O)Nc1ccc(N2CCOCC2)cc1	-1	19µM*	1%	-6%[59 µM]	17%	-27%
CC(=O)Nc1ccc(-c2nnc(SCC(=O)c3ccc4c(c3)Cc3ccccc3-4)n2C)cc1	-3	-18%	-3%	22µM*	89µM*	50µM*
COc1ccc(CN=Cc2[nH]c3ccc(Br)c(Cl)c3c2O)cc1	0	u	-3%	4µM*	-17%	u
COc1cc(OC)cc(C(=O)Nc2ccc([N+](=O)[O-])cn2)c1	-3	27µM*	0%	3%[59 µM]	5%	u
Cn1c(=O)c2c(nc3n(-c4ccc(O)cc4)c(-c4ccc(Br)cc4)cn23)n(C)c1=O	x	x	x	17%[59 µM]	x	-10%
NC(=O)C1CCN(C(=O)CCCCCn2c(=O)[nH]c3ccsc3c2=O)CC1	-1	5%	1%	-9%[59 µM]	-5%	-13%
COc1ccc(N=C2C(=Nc3ccc(OC)cc3)N(c3ccc(N(C)C)cc3)C(=S)N2c2ccc(OC)cc2)cc1	-1	-1%	-1%	8.9µM*	3%	1%
CCCCCCCCCCCCC/C=C/[C@@H](O)[C@H](COP(=O)([O-])OCC[N+](C)(C)C)NC(=O)CCCCCCCCCCCCCCCCC	x	x	x	x	26%	-1%
Cc1cccc(-c2nc(C#N)c(N3CCCCC3)o2)c1	-1	-11%	0%	7.1µM*	12%	-7%
Brc1ccc(Oc2nsnc2N2CCOCC2)cc1	-4	-7%	2%	40µM*	u	1%
COC(=O)Cn1c2ccccc2c2nc(=O)cc(C)n21	1	-25%	-4%	-3%	16%	-21%
O=C(O)/C=C/C(=O)Nc1ccccc1SC(F)(F)F	-1	-29%	1%	8.9µM*	13µM*	-11%
Cc1cc(C)cc(N2CC(C(=O)OCC(=O)Nc3cc(C)on3)CC2=O)c1 (stereo unspecified)	-3	-4%	-2%	50µM*	2%	14%
CC[n+]1c(/C=C/N(C)c2ccccc2)n(-c2ccccc2)c2ccc(-c3nc4ccccc4s3)cc21	1	-4%	3%	25µM*	45µM*	4%
Cn1c(=O)cc(SCC(=O)NCCc2ccc(Cl)cc2)c2cc(Cl)ccc21	x	x	x	2%[59 µM]	x	-20%
CCN(Cc1ccccc1)C(=O)c1nc(-c2cccc(F)c2)n2c1CCCCC2	x	x	x	-50%[59 µM]	x	-2%
CC(=O)c1cccc(NC(=O)CCn2nc(C)c(S(=O)(=O)N(C)C)c2C)c1	x	x	x	6%[12.7 µM]	x	11%
CCNc1ncc2nc(-c3ccc(Cl)cc3)c(=O)n(CCC#N)c2n1	x	x	x	-28%[0.501 µM]	25%	-7%
Cc1ccc(NC(=O)CCSc2nc(-c3ccc4c(c3)OCO4)cc(C(F)(F)F)n2)cc1	x	x	x	-1%[59 µM]	x	-10%

Bioassay records from PubChem BioAssay.
